Over roughly 33,000 sequences, “e-score” has its median near -0.037; the highest 2% begin near 0.34. The list comes from a sample in which the highest values are over-represented; it also holds similar and randomly drawn sequences.
These sequences were tested against T1, GST-Rok (full length) (Bacillus subtilis subsp. subtilis str. …, UniProt O34857 1-191) (assay: protein binding microarray; Rok is a gene silencer of Bacillus subtilis; high values mean tight binding). Settings: protein: recombinant; tags: GST (pTH5325, pDEST15-Magic modified); dsDNA, one strand shown.
T1 sequence: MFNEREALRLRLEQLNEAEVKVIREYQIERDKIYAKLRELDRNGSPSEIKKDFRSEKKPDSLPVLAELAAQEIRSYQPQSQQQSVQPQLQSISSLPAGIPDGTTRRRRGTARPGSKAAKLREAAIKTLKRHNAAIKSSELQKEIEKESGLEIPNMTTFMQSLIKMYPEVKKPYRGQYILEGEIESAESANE
In short: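 Each has a 25-mer constant primer and a 35-mer variable part from a de Bruijn sequence of order 10, covering every non-palindromic 8-mer at least 32 times (palindromic 16). Preference for each 8-mer is given as a rank-based, unitless enrichment score (E-score). Its range runs from 0.5 (most favored) to −0.5 (most disfavored).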
CCCGACGA showed a binding signal of -0.104 E-score.
AGATGTAA was tested, and the binding signal was 0.17 E-score.
ATCCCAAA gave a binding signal of 0.0535 E-score.
In the case of GAACTGAA, the binding signal is reported as -0.118 E-score.
For AGACTATC, the binding signal was 0.0106 E-score.
For TACTTCTA, the binding signal was 0.36 E-score.
With AACTCAAT the binding signal was 0.296 E-score.
ATAGTAGA was tested, and the binding signal was 0.346 E-score.
With ATTATGTA the binding signal was 0.358 E-score.
Sequence CCGGTAAA has a binding signal of 0.107 E-score.
Sequence TGCTGCAA has a binding signal of -0.149 E-score.
Work on GAGATATA yielded a binding signal of 0.157 E-score.
GAATTCCA showed a binding signal of 0.0902 E-score.
For GTAGTAAC, the binding signal was 0.321 E-score.
With CCTCTTGA the binding signal was -0.196 E-score.
GGGATATA gave a binding signal of 0.221 E-score.
With AATGTACT the binding signal was 0.303 E-score.
AATCTAGG showed a binding signal of 0.231 E-score.
For ACTATTAA, the binding signal was 0.289 E-score.
For TTATTGAA, the binding signal was -0.0458 E-score.
For GTATTTAA, the binding signal was 0.285 E-score.
With TAGCAGGA the binding signal was -0.0921 E-score.
CTGCTATA showed a binding signal of 0.0937 E-score.
With ATTCCTAC the binding signal was 0.201 E-score.
In the case of CTGGTAAC, the binding signal is reported as 0.176 E-score.
With CCTAACGA the binding signal was -0.117 E-score.
Sequence ATTTTGAA has a binding signal of 0.162 E-score.
Sequence CCGTACAA has a binding signal of 0.188 E-score.
AAACATCT was tested, and the binding signal was 0.0882 E-score.
In the case of TTAGTAAA, the binding signal is reported as 0.237 E-score.
CAAAGACC was tested, and the binding signal was -0.0604 E-score.
With CATATGAA the binding signal was 0.0706 E-score.
CAATATCA showed a binding signal of 0.183 E-score.
Sequence AATATGTC has a binding signal of 0.106 E-score.
Sequence AAATGATC has a binding signal of 0.143 E-score.
ATATTATG showed a binding signal of 0.111 E-score.
For GTGTAGAA, the binding signal was 0.292 E-score.
AAACTCTT was tested, and the binding signal was 0.188 E-score.
For ACCGAGCG, the binding signal was -0.175 E-score.
ATCGAAAA gave a binding signal of 0.0373 E-score.
CTTAGGTC was tested, and the binding signal was 0.00712 E-score.
AAATAGTA showed a binding signal of 0.42 E-score.
GTACTTTA gave a binding signal of 0.377 E-score.
CTAATCGC showed a binding signal of 0.18 E-score.
AGATAGTA showed a binding signal of 0.347 E-score.
GCAAACTA showed a binding signal of 0.386 E-score.
In the case of CAAGTTAA, the binding signal is reported as 0.0371 E-score.
With ACTTGTAT the binding signal was 0.236 E-score.
TATAAATA was tested, and the binding signal was 0.397 E-score.
For AGATATCA, the binding signal was 0.127 E-score.
AGTAAGGA showed a binding signal of -0.0123 E-score.
With GTGATTTA the binding signal was 0.06 E-score.
CACTACTC gave a binding signal of 0.00906 E-score.
For CTGCGCTA, the binding signal was -0.143 E-score.
Sequence CGAAGCAA has a binding signal of -0.114 E-score.
For ACTTATAA, the binding signal was 0.28 E-score.
CCATGCTA gave a binding signal of 0.073 E-score.
In the case of CAGCTGTA, the binding signal is reported as 0.0605 E-score.
In the case of AGATAGAG, the binding signal is reported as 0.026 E-score.
With ACCTTCTG the binding signal was -0.0843 E-score.
Work on CCTAATTC yielded a binding signal of 0.0288 E-score.
Work on AAAAACTT yielded a binding signal of -0.0545 E-score.
ACTAATCA gave a binding signal of 0.154 E-score.
ACAATCGG gave a binding signal of 0.00195 E-score.
In the case of AGTGGTAG, the binding signal is reported as 0.393 E-score.
GAATGTAC was tested, and the binding signal was 0.303 E-score.
Sequence AACTACTG has a binding signal of 0.436 E-score.
CAATTACA showed a binding signal of 0.189 E-score.
In the case of GAGATATC, the binding signal is reported as 0.181 E-score.
Sequence GTCCCGCA has a binding signal of -0.196 E-score.
With GATAACTA the binding signal was 0.222 E-score.
AACTATAC gave a binding signal of 0.33 E-score.
In the case of AAAACTAC, the binding signal is reported as 0.453 E-score.
For CGTAATAG, the binding signal was 0.318 E-score.
Sequence ACCGGCCG has a binding signal of -0.0951 E-score.
Sequence TAGTTTCA has a binding signal of 0.392 E-score.
GTATCCTA showed a binding signal of 0.13 E-score.
GTGGGTAA showed a binding signal of 0.142 E-score.
AACTAAAT gave a binding signal of 0.362 E-score.
For ATATAGAA, the binding signal was 0.354 E-score.
For TGATAGAA, the binding signal was 0.388 E-score.
For ATAATTTC, the binding signal was 0.351 E-score.
For CGTACTGC, the binding signal was 0.0418 E-score.
Sequence GGAAACGA has a binding signal of -0.156 E-score.
In the case of AGTCTGCG, the binding signal is reported as 0.0274 E-score.
For GTCTGGCA, the binding signal was -0.182 E-score.
Work on TAGGCTAA yielded a binding signal of -0.112 E-score.
In the case of AGATACTA, the binding signal is reported as 0.348 E-score.
In the case of TAAAACAA, the binding signal is reported as 0.203 E-score.
With CTAGTTGA the binding signal was 0.226 E-score.
Work on CACGCTGA yielded a binding signal of -0.189 E-score.
For AAAAACTA, the binding signal was 0.417 E-score.
Sequence GATAGATA has a binding signal of 0.368 E-score.
Work on CCTAGTAA yielded a binding signal of 0.256 E-score.
AATATAGC showed a binding signal of 0.32 E-score.
With ATACCTAT the binding signal was 0.333 E-score.
Work on TAAAATTA yielded a binding signal of 0.199 E-score.
ATAACTAC gave a binding signal of 0.316 E-score.
Work on ATACTACA yielded a binding signal of 0.408 E-score.

From paper PMC6212790, “How bacterial xenogeneic silencer rok distinguishes foreign from self DNA in its resident genome”
